Measurements: PubChem BioAssay (Tox21)
Inconclusive results are not listed. Active and inactive are the calls of the source. Unless noted, calls follow the shape of the full dose curve.

Legend:
[1] = Nuclear factor erythroid 2-related factor 2/antioxidant responsive element (Nrf2/ARE) small molecule agonists: qHTS cell viability counter screen in human keratinocytes (AID 1919968; active = well fitted curve in the direction sought with a large enough effect in the repeat runs; an effect the other way counts as inactive or inconclusive; also: nearly all actives have a fitted effect of over 55% in size)
Method in brief: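 Fluorescence read-out from CellTiter-Fluor after 1 h at 37 C. Wells held HaCaT-derived ARE-luciferase reporter cells (1,500/well) treated 23 h with DMSO-dissolved compounds. Run in the same wells as the luciferase agonist read.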

[2] = Nuclear factor erythroid 2-related factor 2/antioxidant responsive element (Nrf2/ARE) small molecule agonists: luciferase reporter gene qHTS assay in human keratinocytes (AID 1919969); also: nearly all actives have a fitted effect of over 35% in size
[3] = target: Gonadotropin-releasing hormone receptor (Homo sapiens) (UniProt P30968); experiment: Human gonadotropin-releasing hormone receptor (GnRHR) small molecule agonists, calcium flux assay in GnRHR-HEK293 cells (AID 1920063); also: nearly all actives have a fitted effect of over 35% in size
Chain of Gonadotropin-releasing hormone receptor (Homo sapiens) (P30968 whole entry, looked up): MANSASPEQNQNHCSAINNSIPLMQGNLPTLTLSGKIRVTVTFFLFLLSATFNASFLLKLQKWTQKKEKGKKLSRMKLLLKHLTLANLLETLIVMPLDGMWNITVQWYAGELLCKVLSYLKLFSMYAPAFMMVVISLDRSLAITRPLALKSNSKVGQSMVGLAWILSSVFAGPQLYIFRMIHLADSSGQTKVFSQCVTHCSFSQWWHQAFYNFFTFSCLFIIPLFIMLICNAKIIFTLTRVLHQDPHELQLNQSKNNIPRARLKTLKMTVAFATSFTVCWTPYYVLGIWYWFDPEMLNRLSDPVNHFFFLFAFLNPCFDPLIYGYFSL
Method in brief: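 Calcium-dye fluorescence, Ex/Em=480/540, recorded every 1 sec over 3 min after compound addition to GnRHR-HEK293 cells. Cells had been seeded 18 hours earlier and dye-loaded for 1 hour at 37 C. Fifteen concentrations, triplicates.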

[4] = target: KiSS-1 receptor (Homo sapiens) (UniProt Q969F8); experiment: Human kisspeptin (KISS1R) small molecule agonists, calcium flux assay in KISS1R-HEK293 cells (AID 1920064; active = well fitted curve in the direction sought with a large enough effect in the repeat runs; an effect the other way counts as inactive or inconclusive)
Chain of KiSS-1 receptor (Homo sapiens) (Q969F8 whole entry, looked up): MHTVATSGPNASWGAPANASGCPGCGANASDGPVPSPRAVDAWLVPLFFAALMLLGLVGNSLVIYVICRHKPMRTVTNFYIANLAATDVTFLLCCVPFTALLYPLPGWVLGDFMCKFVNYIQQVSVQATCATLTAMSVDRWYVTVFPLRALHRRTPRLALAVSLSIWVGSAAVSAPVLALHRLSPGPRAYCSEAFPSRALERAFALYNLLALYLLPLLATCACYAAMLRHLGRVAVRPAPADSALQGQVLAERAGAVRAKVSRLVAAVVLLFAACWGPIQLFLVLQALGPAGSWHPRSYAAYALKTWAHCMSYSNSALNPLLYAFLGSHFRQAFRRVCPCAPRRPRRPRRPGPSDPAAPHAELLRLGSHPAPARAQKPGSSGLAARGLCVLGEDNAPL
Method in brief: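 Calcium flux read-out: kinetic fluorescence at Ex/Em=480/540, 1 s intervals over 3 min, after pin-tool compound addition to dye-loaded KISS1R-HEK293 cells. Fifteen concentrations, triplicates.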

[5] = G protein-coupled receptor (GPCR) small molecule agonists, calcium flux assay: HEK293 wild type cell line counter screen (AID 1920065)
Method in brief: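 Agonist mode; 18 h seeding at 37 C, 1 h dye load at 37 C; compounds pinned from DMSO, ATP as positive control; kinetic fluorescence 480/540 nm, 3 min, 1 s reads; 15 concentrations, triplicate.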

[6] = p53 small molecule agonists, cell-based qHTS assay with human liver microsomes (AID 1963577)
Method in brief: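 Fluorescence of the beta-lactamase reporter in p53RE-bla cells, detected with LiveBLAzer substrate (2 h, room temperature, dark), served as the read-out after 16 h compound exposure at 37 C with human liver microsomes and NADPH, each 0.5 mg/mL final.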

[7] = p53 small molecule agonists, cell-based qHTS assay with rat liver microsomes (AID 1963578)
Method in brief: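 Cells carrying a p53 response element–beta-lactamase reporter were plated and rested 5 h, then dosed with compound in DMSO plus rat liver microsomes and NADPH, each at 0.5 mg/mL final. After 16 h at 37 C, LiveBLAzer substrate was added for 2 h.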

[8] = p53 small molecule agonists, cell-based qHTS assay with human liver microsomes: qHTS cell viability counter screen (AID 1963579); also: nearly all actives have a fitted effect of over 45% in size
Method in brief: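 Cytotoxicity counter screen: p53RE-bla, 4,000 cells/well; 5 h settle, 37 C/5% CO2; cpd + HLM 0.5 mg/mL + NADPH 0.5 mg/mL (final); 16 h, 37 C; CellTiter-Glo, 30 min RT, luminescence.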

[9] = p53 small molecule agonists, cell-based qHTS assay with rat liver microsomes: qHTS cell viability counter screen (AID 1963580); also: nearly all actives have a fitted effect of over 45% in size
Method in brief: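 Luminescent ATP readout (CellTiter-Glo, 30 min at room temperature) reports viability of p53RE-bla HCT-116 cells after 16 h at 37 C with test compounds under metabolic activation by rat liver microsomes and NADPH at 0.5 mg/mL final each.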

[10] = p53 small molecule agonists, cell-based qHTS assay: qHTS cell viability counter screen (AID 1963581); also: nearly all actives have a fitted effect of over 45% in size
Method in brief: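 Cytotoxicity read-out: ATP-based luminescence (CellTiter-Glo, 30 min RT) measured in the same wells as the p53 reporter assay, HCT-116 p53RE-bla cells, 16 h compound exposure at 37 C.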

[11] = p53 small molecule agonists, cell-based qHTS assay (AID 1963582; active = well fitted activation curve with a large enough effect in the signal ratio in the repeat runs, not every such curve was filed as active; the % refers to the signal ratio)
Method in brief: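 Fluorescence intensity read-out of a beta-lactamase reporter under a p53 response element. Cells were exposed to DMSO-dissolved compounds for 16 h at 37 C, then developed with FRET substrate for 2 h at RT.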

[12] = target: 5-hydroxytryptamine receptor 2A (Homo sapiens) (UniProt P28223); experiment: 5-hydroxytryptamine receptor 2A (HTR2A) small molecule antagonists, cell-based qHTS assay (AID 1963586); also: nearly all actives have a fitted effect of over 45% in size
Chain of 5-hydroxytryptamine receptor 2A (Homo sapiens) (P28223 whole entry, looked up): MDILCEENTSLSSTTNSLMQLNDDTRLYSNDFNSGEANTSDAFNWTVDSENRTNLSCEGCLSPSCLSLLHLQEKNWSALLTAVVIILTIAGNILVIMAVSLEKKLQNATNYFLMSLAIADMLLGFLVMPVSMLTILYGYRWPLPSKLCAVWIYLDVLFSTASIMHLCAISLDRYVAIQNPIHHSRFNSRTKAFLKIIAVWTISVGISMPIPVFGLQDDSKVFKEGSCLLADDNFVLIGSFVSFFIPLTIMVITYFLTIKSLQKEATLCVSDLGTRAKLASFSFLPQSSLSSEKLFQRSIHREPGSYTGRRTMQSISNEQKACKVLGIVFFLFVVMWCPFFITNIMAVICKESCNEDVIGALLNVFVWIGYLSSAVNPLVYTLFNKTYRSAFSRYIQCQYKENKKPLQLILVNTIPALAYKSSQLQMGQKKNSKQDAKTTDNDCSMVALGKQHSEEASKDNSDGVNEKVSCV
Method in brief: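 CHO cells stably expressing human HTR2A were plated for 18 h at 37 C, then loaded with calcium dye for 1 h. Compounds were preincubated 5 min at room temperature before DOI (4 nM solution) was added. Kinetic fluorescence was read for 3 min.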

[13] = target: 5-hydroxytryptamine receptor 2A (Homo sapiens) (UniProt P28223); experiment: 5-hydroxytryptamine receptor 2A (HTR2A) small molecule agonists, cell-based qHTS assay (AID 1963587); also: nearly all actives have a fitted effect of over 30% in size
Method in brief: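 HTR2A-CHO cells, plated 18 h at 37 C/5% CO2, dye-loaded 1 h at 37 C; compounds in DMSO added by pin tool (agonist mode). Intracellular calcium flux read as kinetic fluorescence on FDSS over 2 min at 1 s intervals.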

[14] = target: Muscarinic acetylcholine receptor M1 (Homo sapiens) (UniProt P11229); experiment: Cholinergic receptor muscarinic 1 (CHRM1) small molecule antagonists, cell-based qHTS assay (AID 1963588); also: nearly all actives have a fitted effect of over 40% in size
Chain of Muscarinic acetylcholine receptor M1 (Homo sapiens) (P11229 whole entry, looked up): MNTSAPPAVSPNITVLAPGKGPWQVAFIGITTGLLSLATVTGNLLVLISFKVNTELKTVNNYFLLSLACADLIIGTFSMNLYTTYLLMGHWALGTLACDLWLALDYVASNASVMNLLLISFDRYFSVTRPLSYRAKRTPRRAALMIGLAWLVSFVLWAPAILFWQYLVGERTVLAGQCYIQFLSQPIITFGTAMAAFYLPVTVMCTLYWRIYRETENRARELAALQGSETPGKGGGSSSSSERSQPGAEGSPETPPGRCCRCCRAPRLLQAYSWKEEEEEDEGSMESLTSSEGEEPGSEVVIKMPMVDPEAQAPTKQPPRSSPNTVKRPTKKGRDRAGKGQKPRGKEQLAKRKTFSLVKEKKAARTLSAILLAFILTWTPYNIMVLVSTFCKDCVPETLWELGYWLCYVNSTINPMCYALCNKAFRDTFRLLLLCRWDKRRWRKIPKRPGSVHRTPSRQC
Method in brief: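 Compounds were tested at 15 concentrations in three independent runs. Dye-loaded CHRM1-CHO cells were exposed 5 min at room temperature before stimulation by acetylcholine added at 50nM. Intracellular calcium was read kinetically on FDSS for 3 min.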

[15] = target: Muscarinic acetylcholine receptor M1 (Homo sapiens) (UniProt P11229); experiment: Cholinergic receptor muscarinic 1 (CHRM1) small molecule agonists, cell-based qHTS assay (AID 1963589); also: nearly all actives have a fitted effect of over 35% in size
Method in brief: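 Calcium flux read-out: kinetic fluorescence at 1 sec intervals after pin-tool compound addition to dye-loaded CHRM1-CHO cells (human M1). Agonist mode; 15 concentrations tested in triplicate independent runs.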

[16] = cAMP Responsive Elements (CRE) small molecule agonists, cell-based qHTS assay (AID 1963590)
Method in brief: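 Beta-lactamase reporter readout: LiveBLAzer B/G FRET substrate, 2 h at room temperature, added after 3 h compound treatment of CRE-bla HEK 293T cells at 37 C/5% CO2.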

[17] = target: Beta-2 adrenergic receptor (Homo sapiens) (UniProt P07550); experiment: Adrenergic beta2 receptor (ADRB2) small molecule antagonists, cell-based qHTS assay (AID 1963592); also: series mostly up to about 92 µM; nearly all actives have a fitted effect of over 50% in size
Chain of Beta-2 adrenergic receptor (Homo sapiens) (P07550 whole entry, looked up): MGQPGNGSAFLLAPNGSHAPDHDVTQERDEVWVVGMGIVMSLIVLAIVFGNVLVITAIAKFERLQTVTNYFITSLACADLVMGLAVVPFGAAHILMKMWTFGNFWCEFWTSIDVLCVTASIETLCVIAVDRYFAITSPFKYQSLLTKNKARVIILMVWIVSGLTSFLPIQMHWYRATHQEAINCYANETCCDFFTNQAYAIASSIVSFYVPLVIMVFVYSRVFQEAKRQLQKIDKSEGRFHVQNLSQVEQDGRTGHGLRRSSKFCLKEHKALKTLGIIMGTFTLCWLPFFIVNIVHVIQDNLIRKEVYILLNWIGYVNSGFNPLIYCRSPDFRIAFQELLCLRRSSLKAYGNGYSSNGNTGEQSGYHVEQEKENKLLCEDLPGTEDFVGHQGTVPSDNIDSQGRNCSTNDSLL
Method in brief: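 Assay format: CHO-ADRB2 cells, 18-20hr seeding at 37C/5% CO2, then compound plus 1nM isoproterenol agonist mix for 0.5hr RT. Homogeneous time-resolved fluorescence cAMP detection after 1hr, expressed as 665/615 nm ratio.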

[18] = target: D(2) dopamine receptor (Homo sapiens) (UniProt P14416); experiment: Dopamine D2 receptor (DRD2) small molecule agonists, cell-based qHTS assay (AID 1963594); also: nearly all actives have a fitted effect of over 35% in size
Chain of D(2) dopamine receptor (Homo sapiens) (P14416 whole entry, looked up): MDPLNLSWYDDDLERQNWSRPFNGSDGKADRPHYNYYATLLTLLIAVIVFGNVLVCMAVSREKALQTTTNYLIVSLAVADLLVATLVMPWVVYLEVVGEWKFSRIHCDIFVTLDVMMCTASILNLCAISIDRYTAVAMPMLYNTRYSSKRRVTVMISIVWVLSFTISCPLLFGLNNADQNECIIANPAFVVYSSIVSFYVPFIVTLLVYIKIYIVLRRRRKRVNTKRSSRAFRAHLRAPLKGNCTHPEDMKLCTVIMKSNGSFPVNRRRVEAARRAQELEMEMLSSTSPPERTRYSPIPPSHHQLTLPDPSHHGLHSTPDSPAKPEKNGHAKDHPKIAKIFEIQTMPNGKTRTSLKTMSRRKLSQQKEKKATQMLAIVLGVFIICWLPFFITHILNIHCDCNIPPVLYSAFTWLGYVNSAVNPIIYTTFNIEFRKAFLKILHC
Method in brief: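 HEK293 cells stably expressing DRD2 were cultured 24 h at 37 C, then given Ro20-1724 (0.1 mM final) and compounds for 10 min at room temperature. NKH477 (200nM) was then added for 30 min. cAMP was read by HTRF.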

[19] = target: D(2) dopamine receptor (Homo sapiens) (UniProt P14416); experiment: Dopamine D2 receptor (DRD2) small molecule antagonists, cell-based qHTS assay (AID 1963595; active = well fitted inhibition curve with a large enough effect in the signal ratio in the repeat runs, with a control signal flat; the % refers to the signal ratio)
Method in brief: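 Cells were plated and grown for 24 h at 37 °C. Ro20-1724 (0.1 mM final) went in first, then compound for 10 min. NKH477 (200 nM) with quinpirole (12 nM) followed for 30 min at RT, then HTRF detection reagents for 1 h.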

[20] = cAMP Responsive Elements (CRE) small molecule antagonists, cell-based qHTS assay (AID 1963591; active = well fitted inhibition curve with a large enough effect in the signal ratio in the repeat runs, not every such curve was filed as active; the % refers to the signal ratio)
Method in brief: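 HEK293T CRE-bla; 18 h preincubation; compound pin-transfer; NKH477 0.25 uM final, 3 h, 37 C; LiveBLAzer FRET substrate 2 h RT.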
% is scaled to controls: 0 for no effect and ±100 for the full control effect.

CC(C)=CCC/C(C)=C/COC=O
inactive: Potency [1] | Potency [2] | Potency [3] | outcome [4] | outcome [5] | Potency [6] | Potency [7] | Potency [8] | Potency [9] | Potency [10] | Potency [11] | Potency [12] | Potency [13] | Potency [14] | Potency [15] | Potency [16] | Potency [17] | Potency [18] | Potency [19]

CCCCC(CC)COC(=O)CC#N (stereo not given)
inactive: Potency [1] | Potency [2] | Potency [3] | outcome [4] | outcome [5] | Potency [6] | Potency [7] | Potency [8] | Potency [9] | Potency [10] | Potency [11] | Potency [12] | Potency [13] | Potency [14] | Potency [15] | Potency [16] | Potency [17] | Potency [18] | Potency [19]

O=S(O)O
inactive: activity change, negative = cytotoxicity [1] -0.591% [at 19 µM] | activity, positive = activation [2] -3.64% [at 19 µM] | activity change [3] -0.296% [at 11.8 µM, stronger effect = higher value] | activation [4] -3.75% [at 15.8 µM] | activation [5] -0.558% [at 11.8 µM] | activation [6] 4.55% [at 13.5 µM] | activation [7] -0.532% [at 13.6 µM] | activity change, negative = cytotoxicity [8] -0.784% [at 13.5 µM] | activity change, negative = cytotoxicity [9] 11.9% [at 13.5 µM] | activity change, negative = cytotoxicity [10] 16.3% [at 13.5 µM] | activation [11] 0.538% [at 13.5 µM] | activity, negative = inhibition [12] -15% [at 12.7 µM] | activation [13] 4.7% [at 15.9 µM] | activity, negative = inhibition [14] 27.3% [at 12.6 µM] | activation [15] 0.709% [at 15.8 µM] | activation [16] 1.33% [at 19 µM] | activity change, negative = inhibition [20] 0.0539% [at 18.9 µM] | activity change, negative = inhibition [19] -0.433% [at 18.9 µM]

CC(C)(C)c1n[nH]c(=S)n(N)c1=O
inactive: Potency [1] | Potency [2] | Potency [3] | outcome [4] | outcome [5] | Potency [6] | Potency [7] | Potency [8] | Potency [9] | Potency [10] | Potency [11] | Potency [12] | Potency [13] | Potency [14] | Potency [15] | Potency [16] | Potency [17] | Potency [19]

C=C(C)c1cccc(C(C)(C)N=C=O)c1
inactive: Potency [1] | Potency [2] | Potency [3] | outcome [4] | outcome [5] | Potency [6] | Potency [7] | Potency [8] | Potency [9] | Potency [10] | Potency [11] | Potency [12] | Potency [13] | Potency [14] | Potency [15] | Potency [16] | Potency [20] | Potency [19]

CCOC(=O)c1cccnc1
inactive: Potency [1] | Potency [2] | Potency [3] | outcome [4] | outcome [5] | Potency [6] | Potency [7] | Potency [8] | Potency [9] | Potency [10] | Potency [11] | Potency [12] | Potency [13] | Potency [14] | Potency [15] | Potency [16] | Potency [17] | Potency [18] | Potency [19]

CCc1cccc(CC)c1N(COC)C(=O)CS(=O)(=O)O
inactive: Potency [1] | Potency [2] | Potency [3] | outcome [4] | outcome [5] | Potency [6] | Potency [7] | Potency [8] | Potency [9] | Potency [10] | Potency [11] | Potency [12] | Potency [13] | Potency [14] | Potency [15] | Potency [20] | Potency [17] | Potency [18] | Potency [19]
